The list is not random: actives were taken first. Their share in the collection is about 2.8%.
HTT ATP protect – qHTS Multiplex Assay to Identify Dual Action Probes in a Cell Model of Huntington: Cytoprotection (ATP); PC12 HTT-Q103 induced, cytoprotection, ATP luminescence, 40 h; Potency, µM (doses to about 56.4 µM), inactives show cytoprotection (ATP increase), actives largely listed as activators; hit rate 0.14% among 230,000; AID 1471, 2008; also: % of control where 0% means no effect; nearly all actives have a fitted effect of over 45% in size
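Compounds were screened for protection of PC12 cells against cell death after tebufenozide induction (100 nM final) of mutant Huntingtin exon 1 (Q103) fused to GFP.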
HTT aggregate – qHTS Multiplex Assay to Identify Dual Action Probes in a Cell Model of Huntington: Aggregate Formation (GFP) | PC12 HttQ103-GFP aggregates, Acumen cytometry, 40 h | Potency, µM (doses to about 46.1 µM), for the others: top-dose activity change, negative = inhibition, actives largely listed as inhibitors | hit rate 1.1% among 220,000 | AID 1688, 2009; also: % is scaled to controls: 0 for no effect and ±100 for the full control effect; nearly all actives have a fitted effect of over 60% in size
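Ecdysone-promoter PC12 model expressing HTT exon 1 Q103 fused to GFP, induced by tebufenozide at 100 nM final. Compounds titrated; aggregates sized 1–25 µm scored on a 488 nm laser cytometer.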
S2 tox – Viability Counterscreen for Primary qHTS for Inhibitors of ATXN expression; hit rate 0.49% among 400,000; Potency, µM (doses to about 56.7 µM), actives largely listed as cytotoxic; S2 cells (HEK-293 line with an ATXN2-luciferase reporter) viability, CellTiter-Fluor protease fluorescence, 24 h; also: nearly all actives have a fitted effect of over 40% in size
HepG2 tox – qHTS for Inhibitors of TGF-b: Cytotox Counterscreen | HepG2 CAGA-GFP viability, ATP luminescence, 18 h | Potency, µM (top dose mostly 46.1 µM), for inactives: at the highest dose activity change, negative = cytotoxicity, hits mostly cytotoxic | hit rate 0.76% among 410,000
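CellTiter-Glo luminescence gave cytotoxicity after 18 hours at 37 degrees C. The cells were HepG2 CAGA-GFP in 1% FBS DMEM, stimulated with 500 pg/mL TGF-beta after compound addition. %Activity was normalised to no-cell wells (complete cell-killing) and DMSO (no toxicity), and curves were fitted and classified.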
TGFb inhibitor – qHTS for Inhibitors of TGF-b; AID 588855, 2011; hit rate 1.2% among 410,000; Potency, µM (titrated, usually from 46.1 µM), inactives show at the highest dose activity, negative = inhibition, most hits filed as inhibitors; HepG2 CAGA-GFP TGF-b/SMAD3 reporter, GFP fluorescence, 18 h; TGF-beta stimulated, 500 pg/mL final; also: % is scaled to controls: 0 for no effect and ±100 for the full control effect; nearly all actives have a fitted effect of over 65% in size
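First, reporter cells (HEPG2 CAGA-GFP) rested 2 h at 37 degrees C. Next, compounds were pinned in and TGF-beta added to 500 pg/mL final. After 18 h, GFP was imaged per cell and summed per well.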
ATXN2 expr inh – Primary qHTS for Inhibitors of ATXN expression | HEK-293 ATXN2-luciferase reporter, luminescence, 24 h | Potency, µM (titrated, usually from 57 µM), without a hit: top-dose activity change, negative = inhibition, most hits filed as inhibitors | hit rate 0.72% among 360,000; also: % is scaled to controls: 0 for no effect and ±100 for the full control effect; nearly all actives have a fitted effect of over 55% in size
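ATXN2-luciferase reporter cells (luciferase flanked by upstream and downstream ATXN2 gene portions) were treated 24 h at 37 °C with compounds at up to 57 uM. SteadyGlo luminescence gave expression; GF-AFC fluorescence gave viability.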
The depositor's hits bear a star; i = inactive; ? = inconclusive; / = no result shown; [ ] = remark or other dose. Calls follow the shape of the dose curve; as a rule, active = well fitted curve in the direction sought with a large enough effect; inconclusive = small, poorly fitted or top-dose-only effect, or another doubt; inactive = no such curve, though single readings can be large; an effect the other way counts as inactive or inconclusive. Potency is read from the fitted curve at half-maximal effect.

SMILES	HTT ATP protect	HTT aggregate	S2 tox	HepG2 tox	TGFb inhibitor	ATXN2 expr inh
CC(=O)NC(C)c1ccc(Oc2ccc(OC(C)C)cc2)cc1 (stereo not drawn)	/	/	/	/	/	10.6%
OC(COc1cccc2ccccc12)CN1CCN(c2cccc(Cl)c2)CC1 (stereo not drawn)	-0.6%[10 µM]	3.2%[9.22 µM]	?	-1.8%	-10.4%	/
Cc1cc(C)nc(S[C@H]2C[C@@H](C(=O)N3CCN(c4ccccc4F)CC3)N(Cc3ccccc3F)C2)n1	/	/	i	/	/	/
COc1c(OC(C)=O)ccc(/C=C/c2ccc3cccc(OC)c3n2)c1[N+](=O)[O-]	-7.3%[10 µM]	14.7%	i	-48.8%	-9.1%	7.8%
Cc1nc(-c2ccc(C(F)(F)F)cc2)sc1C(=O)NN	-14.2%[10 µM]	5.3%[9.22 µM]	i	-14.8%	-18.0%	15.8µM*
O=C(CN1CCCC1)N/N=C/c1c(O)ccc2ccccc12	/	/	?	-35.3%	-17.1%	2.82µM*
C=CCOc1ccc(Cl)cc1CNC1CCCC1	22.4µM*	-4.5%	i	-20.0%	-1.5%	-6.9%
CC1CCCCN1c1ncnc(N)c1[N+](=O)[O-] (stereo not drawn)	10.8%	10µM*	i	0.6%	7.4%	?
COc1ccc(OC)c(/C=N/Nc2nncn2/N=C/c2cc(OC)ccc2OC)c1	/	?	?	-8.3%	-18.1%	-5.8%
CCCCCCCC[N+](C)(C)CCCCCCCC	/	/	i	/	/	/
COC(=O)c1cc2c(n1S(=O)(=O)c1ccc(C)cc1)C(=O)C(=O)c1[nH]cc(C(=O)OCc3ccccc3)c1-2	/	/	4.74µM*	0.708µM*	?	2.99µM*
Cc1ccc(F)cc1S(=O)(=O)NCc1nc(N2CCCC2)c2cccc(C)c2n1	/	/	i	/	/	/
Cc1ccc(Cc2c(-c3ccco3)nc3ccc(Br)cn23)cc1	/	/	?	-59.7%	?	25.5%
c1ccc(CCNc2ccnc3cc4ccccc4cc23)cc1	-260.8%	?	/	11.2µM*	?	?
Nc1cnccn1	/	/	/	-0.2%	-17.2%	/
CCc1ccc2c(c1)C1(C(=O)N2)N2CCCC2C(C(=O)c2ccc3ccccc3c2)C12C(=O)Nc1ccccc12 (stereo not drawn)	11.7%[10 µM]	?	?	10µM*	15.8µM*	?
Cc1nnc(N2CCCC(C(=O)NCCc3ccccc3)C2)c2nn(-c3ccccc3)c(C)c12 (stereo not drawn)	/	/	12.6µM*	-33.9%	-27.9%	-24.6%
Cc1ccc(OCC(=O)N/N=C/c2ccc([N+](=O)[O-])o2)cc1	-5.0%[10 µM]	8.8%	?	10µM*	10µM*	?
Cc1ccccc1C1(CC(=O)N2CCC[C@H]2C(N)=O)CC(=O)N(C2CCCC2)C1=O (stereo partly drawn)	/	/	i	/	/	/
CCC[C@@H]1C[C@@H](C(=O)N[C@@H]([C@H]2O[C@H](SC)[C@H](O)[C@@H](O)[C@H]2O)[C@H](C)Cl)N(C)C1	/	/	i	/	/	/
O=C(OCn1ncc(Br)c(Br)c1=O)c1ccccc1Cl	-80.3%	?	10µM*	17.8µM*	12.6µM*	7.94µM*
CC(C)NC(=O)c1sc2nc3c(c(-c4cccs4)c2c1N)CN(C)CC3	-2.6%	14.2%	i	4.8%	9.0%	-9.5%
CC(C)c1ccc(C2Sc3ccccc3NC3=C2C(=O)c2ccccc23)cc1 (stereo not drawn)	/	/	/	-36.2%	/	/
CCOc1cc(/C=N/Nc2nnc(C)n2N)ccc1O	/	/	i	11.2µM*	11.2µM*	-33.0%
COc1cc2c(cc1OC)C(c1ccc(-c3ccccc3Cl)o1)=NCC2	-40.2%	?	/	-113.0%	?	35.5µM*
SMILES	HTT ATP protect	HTT aggregate	S2 tox	HepG2 tox	TGFb inhibitor	ATXN2 expr inh
CCN(CC)c1ccc(/C=C/c2ccc3ccccc3n2)cc1	/	/	/	3.16µM*	2.51µM*	/
O=C1[C@@H]2[C@@H]3C=C[C@H]([C@@H]2C(=O)N1CN1CCSCC1)[C@@H]1[C@@H]2C(=O)N(CN4CCSCC4)C(=O)[C@@H]2[C@H]31	-21.5%[10 µM]	/	/	/	/	/
CN1CC(=O)NC1=NC(=O)Nc1cccc(Cl)c1	/	/	/	/	/	-4.5%
COCc1cc([C@@H]2C[C@H]3CN(c4ccccc4)C(=O)[C@]34CCCN24)ccc1OC	-133.6%	31.6µM*	i	-12.8%	?	/
CCCCCCCCN1[C@@H](CC(=O)OC)c2ccc(/C=C/C(=O)OC)cc2S1(=O)=O	/	/	/	-12.0%	-8.8%	/
COC(=O)C1=C(C)N(Cc2ccc(C)cc2)C(=O)/C1=C\c1cc(OC)c(OC)c(OC)c1	-2.0%[10 µM]	?	i	15.8µM*	?	-11.0%
N#CC(=C(/N)Sc1ccccc1N)/C(C#N)=C(/N)Sc1ccccc1N	-40.0%[1.9 µM]	/	/	/	/	/
COc1ccc(S(=O)(=O)N2CCN(c3nc(-c4ccccc4)nc4ccccc34)CC2)cc1	/	/	/	-34.4%	-20.3%	/
O=C(CN1CCOCC1)NCc1ccccc1	-13.4%	0.316µM*	i	-1.0%	-6.4%	-0.5%
CCc1ccc(C2c3[nH]c4ccccc4c3CCN2C(=O)CN2CCN(CC)CC2)cc1 (stereo not drawn)	-51.4%	13.5%	25.1µM*	12.6µM*	?	?
COc1cc(CN(C)CC2CCCN(CCc3ccccc3F)C2)cc(Cl)c1OC (stereo not drawn)	/	/	17.8µM*	-45.8%	-17.8%	?
CN[C@@H](C)[C@H]1[C@H](O)C[C@@]2(C)[C@@H]3CC[C@H]4C(C)(C)[C@@H](NC)CC[C@@]45C[C@@]35CC[C@]12C	/	/	/	/	/	-1.4%
CCOC(=O)N1C(=O)[C@@](CC)(c2ccccc2)N1C(=O)OCC	/	/	31.6µM*	-102.7%	?	-35.3%
Cc1ccccc1C(=O)NC(C)c1nnc2n1CCN(Cc1ccccc1F)CC2 (stereo not drawn)	/	/	i	/	/	/
NC(N)=NS(=O)(=O)c1ccc(N/C=C/C(=O)c2ccc(Cl)c(Cl)c2)cc1	/	/	i	-16.1%	-20.2%	-31.1%
Cc1ccc(-n2c(Cl)c(Cl)nc(Cl)c2=O)cc1	/	4.47µM*	/	7.08µM*	5.01µM*	5.32µM*
CC1(C)CC(=O)C=C(NCCN2CCN(C(=O)Nc3ccccc3)CC2)C1	7.5%[10 µM]	5.62µM*	i	0.5%	9.8%	-9.7%
CC1=C(C(=O)OCc2ccc(C)cc2)C(c2ccccc2F)CC(=O)N1 (stereo not drawn)	/	/	i	-37.7%	11.2µM*	-16.2%
Cc1ccc(C(=O)c2sc(Nc3ccc(F)cc3)nc2N)c(C)c1	/	/	i	-74.9%	12.6µM*	?
C#Cc1ccc(-c2ccccc2F)cc1	/	/	i	/	/	5.7%

Screening results: PubChem, National Center for Advancing Translational Sciences (NCATS)
